Source: paper PMC4336329 (PLoS ONE, 2015)
The whole screen tested about 310,000 compounds, of which about 14,000 (4.5%) showed an effect of 50% or more. Effects have a minus sign here. The entries come from a sample that favours strong results as a whole.

Each molecule was assayed against human ether-à-go-go-related gene (hERG) potassium channel (human, UniProt Q12809) (assay: primary screen, population patch clamp on CHO cells stably expressing hERG; higher = less effect of the substance).
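Further: peak tail current of the secondary pulse compared with the same well before compound.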

human ether-à-go-go-related gene (hERG) potassium channel, sequence (Q12809 whole entry, looked up): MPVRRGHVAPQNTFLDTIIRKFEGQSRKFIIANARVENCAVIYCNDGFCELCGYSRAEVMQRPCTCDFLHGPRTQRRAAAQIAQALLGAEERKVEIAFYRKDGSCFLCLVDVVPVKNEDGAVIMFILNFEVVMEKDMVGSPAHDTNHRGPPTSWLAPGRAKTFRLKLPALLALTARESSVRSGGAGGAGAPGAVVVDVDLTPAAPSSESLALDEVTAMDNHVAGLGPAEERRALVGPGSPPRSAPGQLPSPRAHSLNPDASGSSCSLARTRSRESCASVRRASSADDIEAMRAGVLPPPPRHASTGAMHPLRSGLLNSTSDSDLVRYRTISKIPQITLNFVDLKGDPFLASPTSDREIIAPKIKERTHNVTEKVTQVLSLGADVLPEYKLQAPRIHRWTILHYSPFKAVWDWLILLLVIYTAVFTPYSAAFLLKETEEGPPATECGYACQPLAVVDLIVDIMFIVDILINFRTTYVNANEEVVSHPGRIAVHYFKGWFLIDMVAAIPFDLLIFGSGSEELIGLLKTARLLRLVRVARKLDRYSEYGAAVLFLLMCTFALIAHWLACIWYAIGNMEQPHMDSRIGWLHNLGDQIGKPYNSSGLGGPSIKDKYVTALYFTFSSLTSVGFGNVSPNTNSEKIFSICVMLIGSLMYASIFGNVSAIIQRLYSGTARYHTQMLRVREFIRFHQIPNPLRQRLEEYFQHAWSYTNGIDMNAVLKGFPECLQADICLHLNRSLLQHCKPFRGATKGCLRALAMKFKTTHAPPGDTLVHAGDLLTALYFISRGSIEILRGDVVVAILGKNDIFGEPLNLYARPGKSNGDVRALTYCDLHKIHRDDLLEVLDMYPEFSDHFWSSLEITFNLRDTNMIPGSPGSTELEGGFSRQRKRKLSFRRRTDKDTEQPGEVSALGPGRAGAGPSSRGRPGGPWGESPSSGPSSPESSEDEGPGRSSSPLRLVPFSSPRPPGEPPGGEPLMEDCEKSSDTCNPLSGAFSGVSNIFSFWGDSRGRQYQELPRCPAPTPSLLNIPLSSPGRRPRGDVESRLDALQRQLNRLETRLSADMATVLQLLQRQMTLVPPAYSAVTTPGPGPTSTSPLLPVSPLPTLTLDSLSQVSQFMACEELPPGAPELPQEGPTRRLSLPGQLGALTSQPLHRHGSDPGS

Row | Compound | hERG current change (%, negative = inhibition) at 10uM
1 | COCC(C)n1c(C)cc(C(=O)CSc2nnnn2C2CCCC2)c1C (stereo not drawn) | -33.2%
2 | CC(=O)c1cn(CC(=O)NCc2cccnc2)c2ccccc12 | 3.67%
3 | CCO[C@@H]1OC(C(=O)NCc2ccccc2)=C[C@H](c2coc3ccccc3c2=O)[C@H]1CCCO | -47.5%
4 | CN(Cc1nc(-c2ccncc2)no1)S(=O)(=O)c1ccc(Cl)cc1 | -55.5%
5 | Br.C=CCn1c(=N)n(CC(=O)c2ccccc2)c2ccccc21 | -23.9%
6 | CC(=O)Nc1nc(CC(C)C)cc(-c2ccccc2)c1C#N | 4.98%
7 | CCOC(=O)N1CCN(C(=O)Cn2cc3c(n2)CCCC3)CC1 | -72.4%
8 | Cc1cc(NC(=O)CSc2nc3ccccc3n2CC(C)C)no1 | 19.2%
9 | Cc1ccccc1C(=O)Nc1cc(S(=O)(=O)N2CCCCC2)ccc1N1CCN(C)CC1 | -37.4%
10 | COc1cc(O)c(C(CCN2CCOCC2)c2ccc3c(c2)OCO3)c(OC)c1 (stereo not drawn) | -59.5%
11 | Cc1nn(-c2cccc(Cl)c2)c2nc(-c3ccncc3)cc(C(=O)N3CCOCC3)c12 | -62.3%
12 | CCOC(=O)c1c(-c2ccc(C)cc2)csc1NC1=NS(=O)(=O)c2ccccc21 | -1.41%
13 | COc1ccc(C(=O)OCn2nnc3ccccc3c2=O)cc1OC | 8.71%
14 | Cc1ccc(C)c(NNC(N)=S)c1 | 14%
15 | COc1ccc(C2C(C(=O)N3CCC(C(N)=O)CC3)CC(=O)N2c2ccc(OC)cc2)cc1 (stereo not drawn) | -1.19%
16 | Cc1ccc(NC(=O)Cn2nc(C)c3ccccc3c2=O)c(C)c1 | 10.2%
17 | C=CCOc1nc2c(c(=O)n(C)c(=O)n2C)n1Cc1ccccc1Cl | -6.73%
18 | CC(C)CCN1CCN(CCCn2cccn2)CC1CCO (stereo not drawn) | -6.72%
19 | CC(Nc1nc(N2CCCC2)nc2ccccc12)c1ccccc1 (stereo not drawn) | -79.2%
20 | Cn1c(=O)c2c(nc(N/N=C/c3cccnc3)n2Cc2ccccc2)n(C)c1=O | -51.2%
21 | O=C(C1CCN(S(=O)(=O)c2ccc(-n3cnnn3)cc2)CC1)N1CCN(c2ccccc2)CC1 | -35.7%
22 | c1ccc(C[C@H]2CNCCN2CCc2cccc3ccccc23)cc1 | -35.6%
23 | Cc1ccc2c(c1)c1c(n2C)C(C(N)=O)CCC1 (stereo not drawn) | -19.5%
24 | C/C(=N\NC(=O)C1CC1c1ccccc1)c1ccc(C)s1 (stereo not drawn) | -6.02%
25 | COc1ccc(N2CCN(C(=O)CCS(=O)(=O)c3ccc(OC)cc3)CC2)cc1 | -19.3%
26 | Cc1ccc(S(=O)(=O)Nc2ccc(-c3nnc(SCC#N)n3C)cc2)cc1 | -11.3%

Row | Compound | hERG current change (%, negative = inhibition) at 10uM
27 | CC1CCCCN1C(=O)CSc1nc2ccccc2[nH]1 (stereo not drawn) | 25.8%
28 | Cc1ccc(C(=O)CNc2ccccc2)cc1 | 16.2%
29 | N#Cc1cc([N+](=O)[O-])ccc1N1CCCC1 | -38%
30 | O=C(Cc1ccccc1)N1CCN(Cc2ccc(F)cc2)CC1.O=C(O)C(=O)O | 2.38%
31 | Nc1c(-c2ccccc2)c(CSc2nc3ccccc3[nH]2)nn1-c1cccc(Cl)c1 | -3.15%
32 | Cc1nn(-c2cccc([N+](=O)[O-])c2)c(N)c1-c1ccccc1 | -68.7%
33 | CC(=O)Nc1ccc(S(=O)(=O)N2CCCC2C(=O)Nc2ccc(F)cc2)cc1 (stereo not drawn) | 11.2%
34 | O=C(O)c1ccc(N/N=C/C2=C(N3CCOCC3)C(=C\c3ccccc3)/CC2)cc1 | 7.96%
35 | COc1ccc(S(=O)(=O)N2CCCCCC2)cc1NC(=O)CN1C(=O)NC(C)(c2ccc(C)cc2)C1=O (stereo not drawn) | -12.8%
36 | N#CSCC(=O)c1cccc2ccccc12 | -24.8%
37 | Cc1cccnc1CN1CCN(Cc2nc(C(c3ccccc3)c3ccccc3)no2)CC1 | -56.2%
38 | Cl.O=C(CN1C2=NCCN2c2ccccc21)N1CCOCC1 | 9.79%
39 | Cc1cc(OCc2cc(C(=O)N(C)Cc3nonc3C)no2)cc(C)c1Cl | 11.8%
40 | Cn1c(=O)c(=O)n(C)c2cc(N3CCOCC3)c(NS(=O)(=O)c3ccc([N+](=O)[O-])cc3)cc21 | 2.58%
41 | O=S(=O)(Cc1cc(-c2ccccc2)no1)c1ccccc1 | -2.75%
42 | COc1ccc(CCN(C)Cc2ccc(OCc3ccccc3)c(OC)c2)cc1OC | -74.3%
43 | Cc1ccc2cc(C(c3nnnn3C3CCCC3)N(Cc3cccnc3)Cc3ccco3)c(=O)[nH]c2c1 (stereo not drawn) | -77.8%
44 | Cc1ccc(-c2csc3nnc(SCC(=O)Nc4nsc(-c5ccccc5)n4)n23)cc1 | -62.9%
45 | COc1ccc(CC(NC(C)=O)C(=O)NC2CCN(S(=O)(=O)c3ccccc3)CC2)c(OC)c1 (stereo not drawn) | 20.5%
46 | CC(C)CN(C(=O)CSc1n[nH]c(-c2cccs2)n1)C1CCS(=O)(=O)C1 (stereo not drawn) | -2.69%
47 | CC12CC(NC(=O)N1c1cccc(C(=O)N3CCN(c4ccccc4F)CC3)c1)c1ccccc1O2 (stereo not drawn) | -6.74%
48 | COC(=O)c1ccc(C(=O)OC)c(NC(=O)C2CCCO2)c1 (stereo not drawn) | 10.5%
49 | Cc1ccc2cc(CCNS(=O)(=O)c3ccc(F)cc3)c(=O)[nH]c2c1C | 10.9%
50 | Cc1ccc(/C=C(\NC(=O)c2ccccc2)C(=O)NC2CCN(Cc3ccccc3)CC2)o1 | -55.5%
51 | Cc1onc(-c2c(Cl)cccc2Cl)c1C(=O)N1CCc2ccccc21 | -19.9%
